# From paper PMC7819943, “Rice protein-binding microarrays: a tool to detect cis-acting elements near promoter regions in rice”
# In all, about 35,000 sequences were measured (“fluorescence intensity (a.u.)”: median about 10,000, highest 2% from about 52,000 on). For the sample, the highest values were picked, then their nearest neighbours and some sequences at random.
# Biological target: T1, OsWOX13 (Oryza sativa, UniProt Q5QMM3 1-267)
# T1 sequence: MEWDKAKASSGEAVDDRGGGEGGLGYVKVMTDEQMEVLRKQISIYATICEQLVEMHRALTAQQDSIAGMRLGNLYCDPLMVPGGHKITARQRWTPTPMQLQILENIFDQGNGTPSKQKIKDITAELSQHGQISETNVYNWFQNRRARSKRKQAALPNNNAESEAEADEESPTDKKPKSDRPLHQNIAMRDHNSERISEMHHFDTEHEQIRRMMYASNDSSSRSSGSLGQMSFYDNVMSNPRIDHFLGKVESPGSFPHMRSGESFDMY
# Experiment: protein-binding microarray (RPBM); PBS, 2% BSA, 51.3 ng/ul salmon testes DNA, 50 uM zinc acetate, 200 nM TF, 25 C, 1 h; high values mean tight binding
# Conditions: protein: recombinant; tags: N-terminal polyhistidine and DsRed monomer fusion (pET32a); label: CyDye5-dUTP incorporated in the synthesized complementary strand; 3' TTTTT single-stranded linker to array surface; dsDNA, one strand shown
# How it was run: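 The binding signal is fluorescence intensity per feature, in arbitrary units, read on an Axon 4000B scanner. Polyhistidine- and DsRed-tagged transcription factors (N-terminal fusions) from E. coli BL21-CodonPlus were purified on Ni–NTA and applied at 200 nM for 1 h at 25 °C to a double-stranded, BSA-blocked custom Agilent array in buffer with 50 µM zinc acetate.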
row,Sequence,binding signal
1,GCTCTATCACAAAATAAACTAGAGTTATGAAGCTGGATTTCGGAGTCACCTAGTGCAG,4850 fluorescence intensity (a.u.)
2,TTCAAATTTAATGCAAAGATTAAGTTGATGAGAAACGACGCGGAGTCACCTAGTGCAG,6640 fluorescence intensity (a.u.)
3,ATCGGCATGTTCACCAGCTCTGATTGGTAGTACGATTTTACGGAGTCACCTAGTGCAG,5140 fluorescence intensity (a.u.)
4,CGTGGTCTCTAATTTGTTTTGTTCGTTCTCCTTTCTTGTTCGGAGTCACCTAGTGCAG,4660 fluorescence intensity (a.u.)
5,CAGAATGATTGTGCTTAATTGTAAAATTGATTTTAGGATTCGGAGTCACCTAGTGCAG,61100 fluorescence intensity (a.u.)
6,AATTGACAAAGATGAAACACATGTGGACTGGACTACTCGACGGAGTCACCTAGTGCAG,3660 fluorescence intensity (a.u.)
7,ATGATTAATTATTATTTTAGTGATATGCGATATACTCGTGCGGAGTCACCTAGTGCAG,65000 fluorescence intensity (a.u.)
8,ATTATTATAAATTATTTCCTCCGTTTCACAATGTAAGTCACGGAGTCACCTAGTGCAG,5530 fluorescence intensity (a.u.)
9,TTGATTGATGGGTAGTAAGGAAACCTTTTGAATGAGTGGTCGGAGTCACCTAGTGCAG,64700 fluorescence intensity (a.u.)
10,TGTGATTTATATCGTGGAAGATGATGGCTTGGCGGTATAGCGGAGTCACCTAGTGCAG,36300 fluorescence intensity (a.u.)
11,TAGATGATTATTATGATAGGATTGATTTGTTTAGAGTCTTCGGAGTCACCTAGTGCAG,46100 fluorescence intensity (a.u.)
12,GCTTAATTAATTGATTCAGAAAATAAAATAGTGAAATAACCGGAGTCACCTAGTGCAG,33400 fluorescence intensity (a.u.)
13,CAAACTAGATTTGTTGCTAAATTGAATTGTTATGTCATTACGGAGTCACCTAGTGCAG,22800 fluorescence intensity (a.u.)
14,GCTGATTGCCATTGATTCATATTCATTGTGTGCCATCTGGCGGAGTCACCTAGTGCAG,58800 fluorescence intensity (a.u.)
15,TCATTAACACATAATTAATTAAGTACTCCCTCCGTATTTTCGGAGTCACCTAGTGCAG,20200 fluorescence intensity (a.u.)
16,TTCTGATTTGCCCCTATCTTATTGAGATTGCTTGTGTGATCGGAGTCACCTAGTGCAG,30600 fluorescence intensity (a.u.)
17,GCCCTACACAATTTAATTACGTTGACACTGGCCGGTCTTACGGAGTCACCTAGTGCAG,7560 fluorescence intensity (a.u.)
18,TATGATAAAATTGTTACATCATTTACCAGATGATTTAGAACGGAGTCACCTAGTGCAG,7880 fluorescence intensity (a.u.)
19,TCGATCTCCATTAATTATCCAACGACGACACGACGACGCACGGAGTCACCTAGTGCAG,5720 fluorescence intensity (a.u.)
20,ACTAATTTGGTATTATAACTGTTGCTAATTATTCTATAAACGGAGTCACCTAGTGCAG,21700 fluorescence intensity (a.u.)
21,GGTTGCTGATTGTATCCTTTACTACTAGATCTTGACTGAGCGGAGTCACCTAGTGCAG,16300 fluorescence intensity (a.u.)

row,Sequence,binding signal
1,TTGATTGTGAATTTATAATGTTTGGATATAATGATTACTTCGGAGTCACCTAGTGCAG,34500 fluorescence intensity (a.u.)
2,ATTAATTATGTCATAAACTGTTGTTGATTTGTGCCAGTTTCGGAGTCACCTAGTGCAG,39500 fluorescence intensity (a.u.)
3,TGGAATTGATTATGATGCTGTTTCCTTCATGGGAGCTCTACGGAGTCACCTAGTGCAG,31900 fluorescence intensity (a.u.)
4,GCTAATCATAGACTAATTAGACTCAAAAGATTAGTCTCGCCGGAGTCACCTAGTGCAG,52800 fluorescence intensity (a.u.)
5,CGGTCATCAATCTCATCAGCTACATCCCAAAGGGGAATCACGGAGTCACCTAGTGCAG,5580 fluorescence intensity (a.u.)
6,GTGGCATTTAGGTAATTAATTTAGTTTTATTTGTTACCTGCGGAGTCACCTAGTGCAG,10200 fluorescence intensity (a.u.)
7,TTTCATGTAAATTAACACGAGCCTGAATCCTCCGTTGAAGCGGAGTCACCTAGTGCAG,3750 fluorescence intensity (a.u.)
8,ACTATTATATTGATCAATTGATTACATAATTCACGTGTCGCGGAGTCACCTAGTGCAG,43700 fluorescence intensity (a.u.)
9,TGCTGGTTGATTGATTGATTGATGGACAAATAGGTAGATGCGGAGTCACCTAGTGCAG,56300 fluorescence intensity (a.u.)
10,GCCTGCATTCATTTCCCTAATCAATCGGCTCGGATAATGTCGGAGTCACCTAGTGCAG,4450 fluorescence intensity (a.u.)
11,TACATGATGGGAAAATAGACTTTTGCAGCAGAGATTGAATCGGAGTCACCTAGTGCAG,10200 fluorescence intensity (a.u.)
12,TCTCATACAATCAACAACCTTAAACACATCAGCTCTAGTACGGAGTCACCTAGTGCAG,4160 fluorescence intensity (a.u.)
13,GCATAGATTATTATGCAGAAAGTTCATGTATATGACCAGCCGGAGTCACCTAGTGCAG,6640 fluorescence intensity (a.u.)
14,CGAGCTTTAATCAATTAATCTGGAGTTTAGTGAATATATTCGGAGTCACCTAGTGCAG,9200 fluorescence intensity (a.u.)
15,ATATATATATATATATATATATATATATTATCGCTAATAACGGAGTCACCTAGTGCAG,31200 fluorescence intensity (a.u.)
16,ATTTGAATAATTAGGGAGTCTATGAACAGAAACATAGACCCGGAGTCACCTAGTGCAG,6000 fluorescence intensity (a.u.)
17,ACATAATTAGTTTATCTCTCCTCAAGCTGGTGCATCTCTCCGGAGTCACCTAGTGCAG,31200 fluorescence intensity (a.u.)
18,TTTGATAAAATCATAGATGTAGATTTTAATGTGATCTGAGCGGAGTCACCTAGTGCAG,6270 fluorescence intensity (a.u.)
19,CGTAAATTTTCAATAAAATTTTAGTGAAATCAGGAATATGCGGAGTCACCTAGTGCAG,17500 fluorescence intensity (a.u.)
20,GTGAATTTGATAGGGCGATAAGGATAATAAACAAGAACATCGGAGTCACCTAGTGCAG,3540 fluorescence intensity (a.u.)
21,GTTTCAATGATTGGTTGTTCACCCAACCCAAGTACCCAGCCGGAGTCACCTAGTGCAG,57400 fluorescence intensity (a.u.)
